# Measurements reported in PubChem BioAssay AID1788 (Vanderbilt High Throughput Screening Facility, 2009).
# A number with no mark means an inactive call. The rule behind the calls is not given here.
# System: Phorbol Ester (mouse)
# Test: PubChem AID 1788
# Settings: MDS Pharma lead profiling panel, radioligand binding, at 10 µM, active compounds read high
compound,measurement,value
CCOC(=O)N1CCC(NCCNC(=O)c2ccccc2C)CC1,inhibition,25%
